Records with an inconclusive call do not appear. A call without a number means that no potency is given here. Calls of active or inactive are those of the source. Calls come from the whole dose curve; as a rule, active = well fitted cell-killing curve with a large enough effect; inconclusive = small, poorly fitted or top-dose-only effect; inactive = flat fitted curve, though single readings scatter.
Potency is the fitted concentration of half-maximal effect.

This assay can be described thus: qHTS of pediatric cancer cell lines to identify multiple opportunities for drug repurposing: Primary screen for BT-12 cells (AID 1347101). Note: nearly all actives have a fitted effect of over 25% in size. Particulars: BT-12 viability, CellTiter-Glo luminescence, 48 h; series mostly up to 57.3 µM. The text has this: Drug repurposing or repositioning has been offered as a strategy for drug development in oncology programs. This approach has special potential for childhood cancers and other rare or orphan diseases, where the expected return on new drug development has been a disincentive to pharmaceuticals.
In this project we exploit the poly-pharmacology of drugs to discover new indications via phenotypic screening of a panel of 19 well-characterized cell lines derived from solid tumors seen in children and adolescents. The goal is to identify approved drugs with previously unrecognized anticancer properties that has the potential to reveal new mechanisms and biological processes involved in carcinogenesis or drug resistance. We employed a titration-based paradigm (quantitative high-throughput screening or qHTS), where all compounds were tested at multiple concentrations for their effect on cell viability. Concentration-response curves (CRCs) were derived directly from the primary screen, and both potency and efficacy values were used to identify compounds with robust bioactivity profiles. We screened the NIH Chemical Genomics Center (NCGC) Pharmaceutical Collection (NPC) and Mechanism Interrogation Plate (MIPE) small molecule collections of approved and investigational compounds against these cell lines; and measured metabolically active cells after 48 hours of compound treatment as a proxy for cell viability.
Assay Submitter: Nathalia J. Martinez, National Center for Advancing Translational Sciences, National Institutes of Health, Rockville, MD, USA; email: natalia.martinez@nih.gov
[1] Shen, M et al. Quantitative high-throughput phenotypic screening of pediatric cancer cell lines identifies multiple opportunities for drug repurposing. Oncotarget 2017 Dec 19;9(4):4758-4772. PMID 29435139.
The cells were obtained from University of North Carolina (UNC), Pediatric Preclinical Testing Program (PPT), and Coriell Institute (CI).
qHTS cell viability assay:
Cells were assayed in growth media at a density of 500-1,000 cells/well. Five microliters of cells were dispensed into 1,536-well, white, solid-bottom, TC-treated plates (Greiner Bio One) using a multidrop dispenser and incubated at 37 degrees C, 5% CO2, under a humidified atmosphere for 5 hours. Twenty-three nanoliters of compounds and controls (neutral control DMSO or positive control bortezomib at final concentration of 2.3 µM) were subsequently transferred by Kalypsys pintool. For primary screens, the MIPE collection was tested at 11-point dilutions (final concentrations range from 0.78 nM to 46 µM) and the NPC collection at 8-point dilutions (final concentrations range from 0.59 nM to 46 µM). Compounds tested in follow-up screens were assayed at 11-point dilutions. Cells were incubated for 48 hours, followed by addition of 3 µL of CellTiter-Glo (Promega). After a 15 min incubation at room temperature, samples were analyzed for luminescence intensity using a ViewLux High-throughput CCD imager equipped with clear filters.
`Cc1ccc2c(c1)c1c(n2CCc2ccc(C)nc2)CCN(C)C1`: the Potency entry is “inactive”.
Then `COc1cccc(OC)c1-c1cc(C(=O)NC2(C(=O)O)C3CC4CC(C3)CC2C4)nn1-c1ccnc2cc(Cl)ccc12` (stereo not given), with “inactive”; and `COC(=O)Nc1ccc(-c2nc(N3CCOCC3)c3cnn(C4CCN(C(=O)OC)CC4)c3n2)cc1`, with 0.611 µM (active); and `COc1ccc(C=CC(=O)Nc2ccccc2C(=O)O)cc1OC`, with “inactive”.
Consider `C[C@@H]1[C@H](O)[C@@H](C)C=CC=CC=CC=CC=CC=CC=C[C@H](O[C@@H]2O[C@H](C)[C@H](O)[C@H](N)[C@@H]2O)C[C@@H]2O[C@](O)(C[C@@H](O)C[C@@H](O)[C@H](O)CC[C@@H](O)C[C@@H](O)CC(=O)O[C@H]1C)C[C@H](O)[C@@H]2C(=O)O`, for which the Potency entry is “inactive”.
As for `CCC=CC[C@H]1C(=O)CC[C@@H]1CC(=O)OC`, the Potency entry is “inactive”.
Then `COc1nccc(-c2c(-c3ccc(F)cc3)ncn2C2CCC(O)CC2)n1` (stereo not given), with “inactive”; and `C[C@@H]1O[C@@H](O[C@H]2CC[C@@]3(C)[C@H](CC[C@@H]4[C@H]3C[C@@H](O)[C@]3(C)[C@@H](C5=CC(=O)OC5)CC[C@]43O)C2)C[C@H](O)[C@@H]1O[C@H]1C[C@H](O)[C@H](O[C@H]2C[C@H](O)[C@@H](O)[C@@H](C)O2)[C@H](C)O1` (stereo in doubt), with 0.14 µM (active); and `COc1ccc(CCC(=O)Nc2nc3ccc(Cl)cc3s2)cc1OC`, with “inactive”.
Regarding `CC1=C(CC(=O)O)c2cc(F)ccc2C1=Cc1ccc(S(C)=O)cc1` (stereo not given), the Potency result is “inactive”.
Take `CCOC(=O)[C@@H](N)CCC(=O)N[C@@H](CSCc1ccccc1)C(=O)N[C@@H](C(=O)OCC)c1ccccc1`: the Potency result was “inactive”.
For the compound `Cc1ccccc1C(C(=O)NC1CCCCC1)N(C(=O)CNc1ccc(C#N)cc1)c1cccc(F)c1` (stereo not given), the Potency entry was “inactive”.
On to `Oc1cc(O)cc(C=Cc2ccc(O)c(O)c2)c1`, for which the Potency was 24.3 µM (active).
For `CC1(COc2ccc3c(c2)ncn3-c2ccc3cccc(N4CCC(N)CC4)c3n2)COC1`, the Potency is 6.11 µM (active).
Then `C[C@H]1[C@H](O)O[C@@H]2O[C@@]3(C)CC[C@@H]4[C@H](C)CC[C@@H]1[C@@]24OO3`, with 1.53 µM (active).
Then `O=C(O)C1=CC(O)C(O)[C@H](O)C1` (stereo not given in full), with “inactive”; and `C[C@@]1(C(=O)Nc2ccc(F)nc2)CCCN1c1nc(Nc2cc(C3CC3)[nH]n2)c2cccn2n1`, with “inactive”; and `CC(C)[C@H](O)C(=O)N[C@@H](C)C(=O)N[C@@H]1C(=O)N(C)CCc2ccccc21`, with “inactive”.
As to `Cc1cccc(Nc2nc(N[C@@H]3CCCC[C@H]3N)ncc2C(N)=O)c1`, the Potency is 30.6 µM (active).
As to `CC[C@H](NC(=O)[C@H](C)NC)C(=O)N1C[C@@H](O)C[C@H]1Cc1c(-c2[nH]c3cc(F)ccc3c2C[C@H]2C[C@H](O)CN2C(=O)[C@H](CC)NC(=O)[C@H](C)NC)[nH]c2cc(F)ccc12`, the Potency was 0.273 µM (active).
To `Cc1ccc(NC(=O)c2ccc(CN3CCN(C)CC3)cc2)cc1Nc1nc(-c2cccnc2)cs1` belongs 21.7 µM (active); to `COc1c(C)c2c(c(O)c1CC=C(C)CCC(=O)OCCN1CCOCC1)C(=O)OC2`, 1.93 µM (active); to `O=C(O)C1=NC(C(=O)O)CC(C=CN2c3cc(O)c(OC4OC(CO)C(O)C(O)C4O)cc3CC2C(=O)O)=C1` (stereo not given), “inactive”.
On to `CC(=O)OCC(=O)[C@@]12OC(C)(C)O[C@H]1C[C@H]1[C@@H]3C[C@H](F)C4=CC(=O)C=C[C@]4(C)[C@@]3(F)[C@@H](O)C[C@@]12C`, for which the Potency result was “inactive”.
For `CCOC(=O)[C@H]1O[C@H]1C(=O)N[C@@H](CC(C)C)C(=O)NCCC(C)C`, the Potency entry was “inactive”.
`Cc1ccc(C(=O)N(CCCN)[C@@H](c2oc3cc(Cl)ccc3c(=O)c2Cc2ccccc2)C(C)C)cc1`: the Potency is 0.001 µM (active).
To `O=C(O)CCNc1cc(N2CCc3ccccc3CC2)nc(-c2ccccn2)n1` belongs “inactive”; to `CC1(C)[C@H]2CC[C@]3(C)[C@@H](C(=O)C=C4[C@@H]5C[C@@](C)(C(=O)O)CC[C@]5(C)CC[C@]43C)[C@@]2(C)CC[C@@H]1O`, “inactive”.
To `Cc1cccc(-c2[nH]c(C(C)(C)C)nc2-c2ccc3c(c2)OCO3)n1` belongs 7.69 µM (active); to `O=C(Nc1ncc(SCCN2CCCC2)s1)[C@]1(c2ccc(S(=O)(=O)C3CC3)cc2)C[C@@H]1C1CCCCC1`, 27.3 µM (active).
To `C[C@@]1(c2cc(-c3cncnc3)c(F)cc2F)CCSC(N)=N1` belongs 3.85 µM (active).
Turning to `CCN1CCC(n2cc(CNc3cc(Cl)c4ncc(C#N)c(Nc5ccc(F)c(Cl)c5)c4c3)nn2)CC1`, the Potency is 24.3 µM (active).
To `Cc1ccc(S(=O)(=O)Nc2nc3ccccc3nc2Nc2ccc3nsnc3c2)cc1` belongs 0.0668 µM (active); to `Cc1c(C(=O)Nc2ccc(N3C[C@@H](C)O[C@@H](C)C3)nc2)cccc1-c1ccc(OC(F)(F)F)cc1`, 13.7 µM (active).
Regarding `CC1(C)OC2CC3C4CC(F)C5=CC(=O)C=CC5(C)C4C(O)CC3(C)[C@]2(C(=O)CO)O1` (stereo not given in full), the Potency result was “inactive”.
As to `O=c1[nH]nc(OCCCc2ccc(Cl)cc2)c(NCc2cccnc2)c1Br`, the Potency is 27.3 µM (active).
To `O=C(O)Cc1cccc(OCCCN(Cc2cccc(C(F)(F)F)c2Cl)CC(c2ccccc2)c2ccccc2)c1` belongs 24.3 µM (active); to `CN1CCC[C@H]1CCO[C@](C)(c1ccccc1)c1ccc(Cl)cc1`, “inactive”.
Then `CC1CCN(c2cc(N3CCN(C)CC3)ccc2NC(=O)c2cc(C#N)c[nH]2)CC1`, with “inactive”.
As to `N#Cc1c(N(CC(=O)O)CC(=O)O)sc(C(=O)O)c1CC(=O)O`, the Potency entry was “inactive”.
